In PubChem BioAssay AID493085 (Broad Institute, 2011):
About 360 (15%) of roughly 2,400 compounds were called active. Not shown: some 5% with an inconclusive outcome.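 The calls were made as follows: active = falling-signal curve with half-maximal concentration at or below ten times the top tested dose; inconclusive = flat fit at 30 to 70% inhibition, or poor fit; inactive = signal rise, flat within 30%, or potency beyond limit.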 Not all results are given here. Measured potencies and affinities stand elsewhere.

experiment: Tet-On RFP internal-standard readout, HSF1 screen, dose response, cell-based, NIH3T3 R4, HSE-GFP and Tet-On RFP, cherry-pick, set 3 (AID 493085); conditions: NIH3T3 R4 HSE-GFP/Tet-RFP reporter, fluorescence, 48 h; series mostly up to 19.5 µM;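 also: cells heat shocked 2 h at 42 °C with doxycycline to induce reporters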

outcome, inactive:
CCOC(=O)c1cccc(NC(=O)CCS(=O)(=O)c2ccc(Br)s2)c1
CC(OC(=O)CN1C(=O)c2ccccc2C1=O)C(=O)NC1CCCCC1C (centres undefined)
COC1CCCN(C(=O)c2ccc(OC3CCN(CCc4ccccc4)CC3)cc2)C1 (centres undefined)
O=C(CCN1C(=O)/C(=C/c2ccc(F)cc2)SC1=S)NCCCn1ccnc1
Cn1nc(N)c2c(-c3ccccc3)c(C#N)c(N)nc21
Cc1c(NC(=O)C2CC(c3ccc(F)cc3)=NO2)c(=O)n(-c2ccccc2)n1C (centres undefined)
Cc1ccc(N=C2NC(=O)/C(=C\c3cccs3)S2)cc1C
O=C(NCc1ccccc1C(F)(F)F)C12CN(Cc3ccccc3)CC1C(c1ccc([N+](=O)[O-])cc1)=NO2 (centres undefined)
COc1ccc(CNC(=O)CCCNC(=O)c2ccc(Cl)cc2)cc1OC
COC(=O)c1cc(S(=O)(=O)NCc2ccc(F)cc2)cn1C
Cc1ccc(C(=O)O/N=C(\N)c2ccccn2)c(C)c1
CC(C)(C)C(=O)Nc1ccc(-c2cc3cc(Cl)ccc3o2)cc1
CC1CCN(S(=O)(=O)c2ccc(C(=O)Nc3nnc(-c4ccccn4)o3)cc2)CC1
CCS(=O)(=O)c1ncc(Cl)c(C(=O)Nc2ccc(C)cc2)n1
CN1CCN(S(=O)(=O)c2ccc(Oc3ccc(F)c(Cl)c3)nc2)CC1
CCc1ccc(OC(C)C(=O)N(Cc2ccco2)C2CCS(=O)(=O)C2)cc1 (centres undefined)
Cc1ncc([N+](=O)[O-])n1CC(=O)Nc1ccc(F)cc1
O=C(Cn1nc(-c2ccc(Cl)cc2)ccc1=O)NCC1CCCO1 (centres undefined)
O=C(O)c1cccc(Nc2ccnc(Nc3cccc(C(=O)O)c3)n2)c1
Cc1cc(Nc2cccc(Cl)c2)nc(-c2ccccc2O)n1
CCOc1cc(CNCC2CCCN2CC)cc(Cl)c1OC (centres undefined)
COc1ccc(-c2cn(-c3ccccc3)nc2CO)cc1
Cn1ccnc1C1CCCCN1C(=O)c1cc(COc2ccc(F)cc2Cl)on1 (centres undefined)
Cc1cc(=O)n2[nH]c(=O)c(N=Nc3ccccc3)c2[nH]1
CN(C)c1ccc(C(=S)Nc2ccccc2)cc1
Cc1ccc(Cl)cc1NC(=O)C1COc2ccccc2O1 (centres undefined)
CN(C)c1ccc(/C=N/NC(=O)C2COc3ccccc3O2)o1 (centres undefined)
Cc1ccc(O)c(/C=N/NC(=O)CN2CCCC2)c1
NCCCC[C@@H](C(=O)N1CCNCC1)n1cc([C@@H](N)CO)nn1
COc1ccc(C(=O)c2c[nH]cc2-c2ccccc2)cc1
COc1ccc(OC)c(C(=O)c2ccc(C(=O)O)cc2)c1
Cc1cn2c(nc(=O)c3cccnc32)s1
Cc1ccc(S(=O)(=O)N2CCC(C)CC2)cc1[N+](=O)[O-]
COc1ccc(C(=O)N/C(=C\c2cccs2)c2nc3ccccc3[nH]2)cc1OC
Cn1c(N2CCOCC2)nc(-c2ccccc2)c1-c1ccccc1
C=CCc1c(C)nc2c(-c3ccccc3)cnn2c1N1CCOCC1
C=CCn1c(C)cc(C(=O)COC(=O)CNC(=O)c2ccccc2)c1C
O=C(COC(=O)c1cc[n+]([O-])cc1)Nc1cccc(Cl)c1Cl
CNC(=O)COC(=O)c1ccccc1C(=O)c1ccc(Cl)c([N+](=O)[O-])c1
CC(C)(C)c1ccc(/C=C(\C#N)C(=O)Nc2ccccn2)cc1
COc1cc(C(C(=O)NCc2ccccc2)N(Cc2ccco2)C(=O)c2cnccn2)cc(OC)c1OC (centres undefined)
COc1ccc2cc3c(N)nn(C(=O)Cc4c[nH]c5ccccc45)c3nc2c1
CSc1cccc(NC(=S)N2CCC(N(C)C3CCCC3)CC2)c1
CS(=O)(=O)c1ccc(NC(=O)c2ccc3c(c2)S(=O)(=O)N=C2CCCCCN23)cc1
CCN(C(=O)COC(=O)/C=C/c1ccccc1)C1CCCCC1
Cc1cccc(N(Cc2ccccc2)C(=O)CCl)c1
COc1ccccc1NC(=O)[C@H](COCc1ccccc1)NC(=O)OC(C)(C)C
CCn1c(SCC(=O)N(C)C2CCS(=O)(=O)C2)nnc1-c1cccs1 (centres undefined)
CN(C(=O)CCNC(=O)Cn1cnc2ccccc2c1=O)c1ccccc1F
CCOc1ccc(NC(=S)Nc2ccc(OC(F)(F)F)cc2)cc1
CSc1ccccc1NC(=O)C1=CC(c2ccc(C)cc2)=NS(=O)(=O)N1C
Cc1[nH]c(=O)c(C#N)cc1-c1csc(-c2ccccc2)n1
COC(=O)CCC(=O)NNC(=O)c1cccc(Br)c1
COc1ccccc1CCC(=O)OCC(=O)Nc1cccc(S(=O)(=O)N2CCOCC2)c1
CCOC(=O)C1=C(C)N(CCC(=O)O)C(=O)NC1c1ccccc1Cl (centres undefined)
COc1ccc(/C=C(\C#N)C(=O)Nc2cc(C)c(Cl)cc2OC)cc1O
CSc1nccn1C(=O)c1ccccc1[N+](=O)[O-]
Cc1ccc(-n2cc(C(=O)c3ccccc3O)cn2)cc1
O=C(CSc1nc2ccccc2s1)N/N=C/c1ccccc1C(=O)O
CC(C)c1ccccc1-n1c(-c2cccnc2)n[nH]c1=S
COc1ccccc1NC(=O)Cn1c(=O)c(N(C)C)c(N)n(C)c1=O
COCCn1c(=O)[nH]c2cc(C(=O)NC3CCCCCC3)ccc2c1=O
COc1cccc(NC(=O)CCSc2nnc3scc(-c4ccccc4)n23)c1
CCCC(NC(=O)COc1cc2c(c3oc(=O)cc(C)c13)CCC(C)(C)O2)C(=O)O (centres undefined)
CC(C(=O)NC1CC(C)(C)NC(C)(C)C1)c1ccc([N+](=O)[O-])cc1 (centres undefined)
CC(=O)c1cccc(NC(=O)CN2C(=O)c3ccccc3C2=O)c1
CCOc1ccc(/C=N/NC(=O)c2ccc(Cn3cc([N+](=O)[O-])cn3)o2)cc1
NC(=S)N/N=C1\CC(n2nnnc2-c2ccccc2Cl)C2COC1O2 (centres undefined)
COc1ccc(/C=N/Nc2nc(C)cc(=O)[nH]2)cc1OC
